Assay outcomes (PubChem BioAssay)
Most compounds without a hit are left out; they make up all but 3.8% or so of the library.
KLK7 zymogen act – activators of human kallikrein-7 zymogen; AID 652039; P49862; activation, % at 7 µM; purified proKLK7, EDANS-DABCYL substrate fluorescence; 100% is mature enzyme control, 0% vehicle; actives 0.9% (n = 370,000);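 active = activation above the mean of all tested compounds plus 3 SD, computed per campaign excluding outliers beyond control limits, cut at about 13% in these data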
Target sequence (P49862 whole entry, looked up): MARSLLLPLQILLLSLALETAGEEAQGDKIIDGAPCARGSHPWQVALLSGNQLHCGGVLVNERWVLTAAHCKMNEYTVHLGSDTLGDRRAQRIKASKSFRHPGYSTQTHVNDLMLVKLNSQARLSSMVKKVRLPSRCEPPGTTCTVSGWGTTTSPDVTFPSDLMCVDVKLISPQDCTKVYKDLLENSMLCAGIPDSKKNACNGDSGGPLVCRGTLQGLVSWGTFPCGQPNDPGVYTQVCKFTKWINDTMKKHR
ADAM17 inh – ADAM17 inhibition, QFRET primary screen; AID 720648; recombinant ADAM17, EDANS/DABCYL FRET peptide cleavage; actives 0.83% (n = 370,000); inhibition, % at 6.95 µM; P78536;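 active = inhibition above the mean of compounds lying between control limits plus 3 SD, set per campaign, cut at about 8.5% in these data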
FGF22 binding – FGF22 (human) thermal shift binding; Q9HCT0; recombinant FGF22 thermal shift, SYPRO orange fluorescence; percent of sucrose octasulfate shift, DMSO zero; activity (Tm shift, normalised), % at 9.99 µM; actives 1.5% (n = 340,000);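 active = mean Tm shift, scaled 0 neutral to 100 positive control, at about 1.3% or above, every replicate too, limit read from the data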
Target sequence (Q9HCT0 whole entry, looked up): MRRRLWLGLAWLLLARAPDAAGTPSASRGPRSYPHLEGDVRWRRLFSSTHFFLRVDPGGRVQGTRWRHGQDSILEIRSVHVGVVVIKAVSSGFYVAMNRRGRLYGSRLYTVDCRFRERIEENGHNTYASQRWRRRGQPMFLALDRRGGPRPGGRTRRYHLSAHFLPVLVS
ADAM10 inh – inhibitors of human ADAM10. inhibition, % at 7 µM. actives 0.62% (n = 370,000). recombinant ADAM10, EDANS/DABCYL FRET peptide cleavage, 3 h. AID 720582;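 active = inhibition above a per-campaign cutoff equal to the mean of compounds falling between control-based bounds plus 3 SD, cut at about 20% in these data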
rRNA inh HTS – selective bacterial rRNA inhibition in E. coli; E. coli WT GFP vs humanized-ribosome RFP mutants, fluorescence, 24 h; stronger effect = lower value; DMSO median 0, no signal -100; GFP signal change (wild-type ribosome), % (no concentration beside the values); actives 1.6% (n = 350,000); AID 720706;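 active = significant combined selectivity score with lowered wild-type GFP, culture density cut under 30%, mutant RFP and density less affected; inactive = any of these conditions unmet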
proKLK7 act conf – confirmation of human kallikrein-7 zymogen activators | shares compounds with KLK7 zymogen act | purified proKLK7, EDANS-DABCYL substrate fluorescence; scaled: vehicle 0, mature enzyme 100 | activation, % at 7 µM | actives 68% (n = 3,200) | AID 686949;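 active = activation, as change over the incubation, above the mean of all tested compounds plus 3 SD, cut at about 13% in these data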
EDANS interfere – counter-screen for kallikrein-7 activators: EDANS-DABCYL optical interference; EDANS-DABCYL substrate fluorescence interference, no enzyme, 4 h; solvent 0%, active enzyme control 100%; shares compounds with KLK7 zymogen act; actives 80% (n = 3,200); activation, % at 7 µM;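 active = activation above the all-compound mean plus 3 SD, ignoring values outside control-based bounds, cut at about 4.8% in these data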;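 also: value is the 4 h activation minus the activation read at time zero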
EDANS interf – optically interferes with EDANS-DABCYL fluorescence, kallikrein-7 activator counter-screen; shares compounds with KLK7 zymogen act; EDANS-DABCYL peptide fluorescence interference, no enzyme; EC50, µM; actives 20% (n = 250); AID 720493;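 active = compounds that raise the fluorescence signal in this interference counterscreen, with EC50 at or below 10 µM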;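 also: intact quenched peptide substrate alone read at 355 nm excitation and 520 nm emission; signal is fluorescence gain from T0 to T4 after four hours at room temperature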
Hits are given with their value; – = inactive; · = no result shown.

SMILES	KLK7 zymogen act	ADAM17 inh	FGF22 binding	ADAM10 inh	rRNA inh HTS	proKLK7 act conf	EDANS interfere	others
CO[C@@H]1CN(C)C(=O)c2ccc(NC(=O)Cc3ccccc3)cc2OC[C@@H](C)N(CC2CC2)C[C@@H]1C	·	·	–	·	–	·	·
C[C@@H]1CCCCO[C@H](CN(C)C(=O)Cc2ccccc2)[C@@H](C)CN([C@H](C)CO)C(=O)c2cc(NS(=O)(=O)c3ccc(Cl)cc3)ccc2O1	·	·	–	·	–	·	·
COc1ccc(CCNC(=O)Nc2ccc3c(c2)c(=O)n(C)n3CC=C(C)C)cc1OC	26	–	–	–	–	–	5.4
COc1ccccc1-c1c(C)oc2c(CN3CCOCC3)c(O)ccc2c1=O	66	–	–	–	–	69	79
COc1ccc2[nH]c3c(=S)nc[nH]c3c2c1	21	–	–	–	–	–	–
COc1ccccc1Oc1c(C)oc2c(CN3CCN(CCO)CC3)c(O)ccc2c1=O	116	–	·	–	·	66	70
CCOc1ccc2nc(NC(=O)CS(=O)(=O)c3ccccc3)sc2c1	–	–	·	–	·	·	·
CCN1[C@H](C(=O)OC)[C@@H](CO)[C@@H]2Cn3c(ccc(-c4cccc(C(=O)N(C)C)c4)c3=O)[C@@H]21	·	·	–	·	–	·	·
COc1ccc(CN=Cc2c(C(F)(F)F)[nH][nH]c2=O)cc1	–	–	·	–	·	·	·
CC(C)NC(=O)c1cc2c(=O)n3ccccc3nc2s1	76	–	–	–	–	75	81
O=c1oc2c(CN3CCCCC3)c(O)ccc2c2c1CCCC2	62	–	·	–	·	66	70
C[C@H](CO)N1C[C@H](C)[C@@H](CN(C)C(=O)Cc2cccnc2)Oc2ncc(-c3ccccc3)cc2C1=O	·	·	–	·	–	·	·
CS(=O)(=O)N1CC2(C1)[C@H](c1ccccc1)[C@H](CO)N2CC1CCCC1	·	·	–	·	–	·	·
CN(Cc1ccccc1)C(=O)c1[nH]cnc1C(=O)NCCCCCNC(=O)OC(C)(C)C	–	–	–	–	–	·	·
Cc1c(C)c2ccc(O)c(CN3CCCC3)c2oc1=O	61	–	–	–	–	64	66
Cc1cccn2c(=O)c3cc(C(=O)NC4CCS(=O)(=O)C4)sc3nc12 (stereo unspecified)	22	–	–	–	–	53	43	EDANS interf=–
COc1ccc(O)c(C(=O)c2cnn(C(=O)c3cccc(N(C)C)c3)c2)c1	51	–	–	–	–	168	157
C[C@@H]1C(c2ccccc2)=NN(c2ccc(Br)cc2)[C@H]1C(=O)N1CCOC1=O	57	–	–	–	–	–	–
O=C(NC1CCCCCC1)c1cc2c(=O)n3ccccc3nc2s1	25	–	–	–	–	16	7.9	EDANS interf=–
Cc1cc2[nH]c(=O)c(=O)[nH]c2cc1S(=O)(=O)NCc1ccccc1	23	–	–	–	–	–	6.0
N=C1/C(=C\c2coc3ccccc3c2=O)C(=O)N=C2SC=CN12	23	–	–	–	–	33	32
CCOc1ccccc1Oc1c(C)oc2c(CN3CCN(CCO)CC3)c(O)ccc2c1=O	129	–	·	–	·	68	66
CCN(C[C@@H]1[C@@H](c2ccccc2)[C@@H](CO)N1CC1CC1)C(=O)c1ccccc1F	·	·	·	·	–	·	·
CC(C)=CCn1c2ccc(NC(=O)NCc3ccc(F)cc3)cc2c(=O)n1C	18	–	–	–	–	–	–
Cc1ccc(Cl)cc1NC(=O)CCCN1C(=O)c2cccnc2C1=O	–	–	–	–	–	·	·
SMILES	KLK7 zymogen act	ADAM17 inh	FGF22 binding	ADAM10 inh	rRNA inh HTS	proKLK7 act conf	EDANS interfere	others
CO[C@@H]1CC[C@@H]2CCN(C)C(=O)[C@@H](C)[C@H](OC)CN(C)C(=O)c3cc(C#N)ccc3OC[C@@H]1O2	·	·	–	·	–	·	·
CCn1c(C)nc2cc(C(=O)N/N=C/c3ccc(OC)cc3)ccc21	–	–	–	–	–	·	·
Cc1cccc(-n2c(=O)c(C#N)cc3c(=O)n4ccccc4nc32)c1	16	–	·	–	·	51	72
CCOc1ccc(/C=C/C(=O)Nc2ccc(C(N)=O)cc2)cc1OC	42	–	·	–	·	85	94
COc1ccc2c3c([nH]c2c1)[C@@H](CO)N(C(=O)c1cccnc1)CC31CN(C(=O)NC(C)C)C1	·	·	–	·	–	·	·
COCC(=O)Nc1ccc2c(c1)C(=O)N(C)C[C@@H](OC)[C@H](C)CN(Cc1ccccn1)[C@H](C)CO2	·	·	–	·	–	·	·
C[C@H](NC(=O)c1[nH]cnc1C(=O)Nc1ccccc1)C(=O)OC(C)(C)C	–	–	–	–	–	·	·
Nc1nccnc1C(=O)OCc1nc2sc3c(c2c(=O)[nH]1)CCCC3	49	–	–	–	–	89	75	EDANS interf=6.5
Cc1noc(C)c1NC(=O)N(C)C[C@H]1Oc2ccc(NC(=O)CCN3CCOCC3)cc2C(=O)N([C@@H](C)CO)C[C@H]1C	·	·	–	·	–	·	·
CC[C@]12c3[nH]c4cc(-c5ccco5)ccc4c3CCN1C(=O)[C@@H](CC(=O)NCCc1ccccn1)C[C@@H]2C(=O)N1CCN(C(=O)c2ccco2)CC1	151	–	–	–	–	119	138
Cc1cc(C)c2c(N)c(C(=O)NN3CC(=O)N(c4ccccc4F)CC3=O)sc2n1	112	–	·	–	·	40	42
CCOC(=O)C1CCN(C(c2cc3c(C)ccc(C)c3[nH]c2=O)c2nnnn2C2CCCCC2)CC1 (stereo unspecified)	27.0	–	·	–	·	–	–
COc1ccc(CC(N)c2csc(Nc3ccc(S(C)(=O)=O)cc3)n2)cc1 (stereo unspecified)	27	–	–	–	–	–	–
Cc1c(C)c2ccc(O)c(CN3CCN(C)CC3)c2oc1=O	63	–	–	–	–	70	65
O=C(c1ccccc1)N1C[C@H]2[C@@H](c3ccccc31)[C@@H](CO)N2C(=O)c1ccccn1	·	·	–	·	–	·	·
COc1ccc(-c2c[n+]3c(n2-c2ccccc2)CCCCC3)cc1	–	–	–	–	–	·	·
CCC(=O)Nc1ccc2c(c1)C(=O)N(C)[C@H]1CC[C@H](CC(=O)O)O[C@@H]1CO2	·	·	–	·	–	·	·
COc1ccc(NC(=O)N[C@@H]2CC[C@H](CCn3cc(-c4ccc(F)cc4)nn3)O[C@H]2CO)cc1	·	·	–	·	–	·	·
COc1ccccc1-c1ccc2c(c1)[C@@H]1[C@@H](CCN1S(=O)(=O)c1cccc(C)c1)[C@H](CO)N2	·	·	–	·	–	·	·
O=C(O)CCCCCCCCc1cn(Cc2ccc(C(=O)c3ccccc3)cc2)nn1	–	–	–	–	–	·	·
COc1ccccc1-c1c(C)oc2cc(OC(=O)c3ccco3)ccc2c1=O	268	–	·	–	·	376	359
Cc1ccc(C2=NC(C(F)(F)F)(C(F)(F)F)c3c(n(-c4ccc(F)cc4)c(=O)[nH]c3=O)N2)cc1	–	–	·	–	·	·	·
